Source: PubChem (several laboratories)
TWEAK-Fn14 inh – inhibitors of TWEAK-Fn14 interaction signaling. actives 2% (n = 360,000). AID 1159606. TWEAK-stimulated Fn14 reporter cells, luciferase luminescence, 8 h. inhibition, % at 10 µM; in the data active = inhibition above about 50%
HSF1 inh – HSF1 inhibition; AID 2098; actives 0.77% (n = 300,000); NIH3T3-HGL HSE-luciferase, MG132-induced, luminescence 8 h; hits give low values; activity change, negative = inhibition, % at 7.5 µM (by protocol);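 active = more than half of replicate wells show activity change below -50%, luminescence cut by over half; inconclusive = some wells, but at most half, below -50%; inactive = no replicate well below -50%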;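 also: luciferase reports HSF-1 transcriptional activity via heat shock element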
LMP1 NFkB inh – reduces LMP1-driven NF-kappaB luciferase signal; LMP1-induced NF-kappaB luciferase reporter cells, luminescence; inhibition, % at 12.5 µM; actives 0.69% (n = 350,000); in the data active = inhibition above about 41%; inconclusive = no clear call, values can overlap the other calls
LGR2 antag – blocks bursicon-induced cAMP signaling via Drosophila LGR2 | HEK293 LGR2, CRE-luciferase, bursicon-stimulated, 4 h | inhibition, % at 9.99 µM | actives 0.35% (n = 380,000);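 active = drop in luminescence signal, shown as inhibition above about 50% in the replicate tests, limit read from the data, passing the limit was not always enough; inconclusive = probably only some replicates passing the limit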;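 also: agonist challenge used bursicon conditioned medium at about half maximal strength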
TROY signal inh – TROY signaling inhibition; Q293 LMP1-TROYcd NF-kB luciferase reporter, 4 h; inhibition, % at 10 µM; actives 0.98% (n = 360,000); AID 1347056;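 active = compounds whose plate-normalised and pattern-corrected inhibition of the luciferase reporter signal at the single screening dose is 50% or more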
HSF1 activator – increases HSF-1 driven luciferase reporter signal | NIH3T3-HGL HSF-1 luciferase reporter, MG132, 8 h; 100% = twice DMSO control signal | actives 1.7% (n = 300,000) | AID 504408 | activation, % at 9 µM;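 active = mean replicate activation of at least 50% with a set share of replicates each reaching 50%; inconclusive = only one of those two conditions met; inactive = mean below 50% and too few replicates reaching it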
Each line names hits and unclear results; the compound was inactive in the other large screens. In the library only some 3.6% were active in any assay of this set; here they are far more common.

COc1cc(SC)ccc1C(=O)Nc1ccc(C)cc1C	none
CCCCCOC(=O)C1=C(C)NC(=O)NC1c1ccc2c(c1)OCO2 (configuration not stated)	none
Cc1noc(C)c1NC(=O)N(C)C[C@H]1Oc2ccc(NS(=O)(=O)c3cccs3)cc2CC(=O)N([C@@H](C)CO)C[C@H]1C	none (no result: TWEAK-Fn14 inh, HSF1 inh, LMP1 NFkB inh, TROY signal inh, HSF1 activator)
COC(=O)c1ccccc1NC(=O)c1cccs1	none (no result: LGR2 antag)
C/C(=N\N=c1/sc2ccccc2n1C)c1ccc(N2CCOCC2)cc1	HSF1 activator 66.0
O=C(c1ccccc1)N1CC2(C1)[C@H](c1ccccc1)[C@H](CO)N2Cc1cc(F)ccc1F	none (no result: TWEAK-Fn14 inh, HSF1 inh, LMP1 NFkB inh, TROY signal inh, HSF1 activator)
CCc1nnc(N/N=C/c2ccccc2Cl)n1N	HSF1 activator 72 (no result: LGR2 antag)
Clc1ccc(-n2ncc3c(NCc4cccnc4)ncnc32)cc1Cl	TROY signal inh 51
S=C(N/N=C/c1ccc2ncccc2c1)Nc1cccnc1	TWEAK-Fn14 inh 56, HSF1 inh -65, LMP1 NFkB inh 55, LGR2 antag inconclusive
O=C(N/N=C1/CCc2ccccc21)C1CC1	none
CCOc1ccc(NC(=S)N(CCc2ccncc2)C(C)C)cc1	HSF1 inh -53
C[C@H]1CN([C@@H](C)CO)C(=O)c2cc(-c3cccnc3)cnc2O[C@H]1CN(C)C(=O)Nc1ccc(C(F)(F)F)cc1	none (no result: TWEAK-Fn14 inh, HSF1 inh, LMP1 NFkB inh, TROY signal inh, HSF1 activator)
FC(F)Sc1ccc(NC(=S)NC(c2ccccc2)c2ccccc2)cc1	TWEAK-Fn14 inh 54, TROY signal inh 52
O=C(CSc1nccn(-c2ccc(F)c(F)c2)c1=O)NC1CCCC1	HSF1 activator 62
O=S(=O)(c1ccc(N2CCN(c3ccc(F)cc3)CC2)cc1)N1CCCC1	none (no result: LGR2 antag)
CCOc1ccc(CNC(=O)CCS(=O)(=O)c2ccc3c(c2)oc(=O)n3C)cc1	HSF1 inh -76
CN(C)S(=O)(=O)c1ccc(C(=O)NCCOc2ccccc2)cc1	HSF1 activator inconclusive (no result: LGR2 antag)
CNC[C@H]1OCCCC[C@H](C)Oc2ccc(NS(=O)(=O)c3ccc(OC)cc3)cc2C(=O)N([C@@H](C)CO)C[C@@H]1C	none (no result: TWEAK-Fn14 inh, HSF1 inh, LMP1 NFkB inh, TROY signal inh, HSF1 activator)
CCOC(=O)N1CCC(NC(=O)C2CCCN(Cc3nc(-c4cccc(Cl)c4)oc3C)C2)CC1 (configuration not stated)	LMP1 NFkB inh 53
COc1cc(CNc2ccc3c(c2)CCC3)cc(OC)c1O	none
COc1ccccc1C(=O)Nc1ccc2c(c1)OC[C@@H](C)N(CC1CC1)C[C@H](C)[C@@H](OC)CN(C)C2=O	none (no result: TWEAK-Fn14 inh, HSF1 inh, LMP1 NFkB inh, TROY signal inh, HSF1 activator)
CCOc1ccc(-c2cn3ccccc3n2)cc1	TWEAK-Fn14 inh 62, LGR2 antag 74 (no result: HSF1 inh, HSF1 activator)
CCc1cccc(CC)c1NC(=S)N1CCn2cccc2C1c1cccnc1 (configuration not stated)	HSF1 inh -55
CCc1cccc(NC(=O)Cn2cc(C=O)c3ccccc32)c1	TWEAK-Fn14 inh 71
N#Cc1c(-c2ccc3c(c2)OCO3)csc1N	HSF1 inh -81.3 (no result: LGR2 antag)
Cn1cc([N+](=O)[O-])c(C(=O)Nc2ccc(-c3nc4ccccc4[nH]3)cc2)n1	HSF1 activator 408
COc1ccccc1NC(=O)CSc1nc2n[nH]c(C)c2c(=N)n1-c1ccccc1Cl	TWEAK-Fn14 inh 62, HSF1 activator 60 (no result: LGR2 antag)
O=C([C@@H]1[C@@H](CO)[C@@H]2Cn3c(cccc3=O)[C@@H]2N1CCC(F)(F)F)N1CCCCC1	none (no result: TWEAK-Fn14 inh, HSF1 inh, LMP1 NFkB inh, TROY signal inh, HSF1 activator)
COc1cccc(CNCCNC(=O)c2ccco2)c1OC	none (no result: LGR2 antag)
COCCCNc1nc2nonc2nc1N1CCN(Cc2cccc(C)c2)CC1	HSF1 activator 63
CS(=O)(=O)c1ccc(C(=O)OCc2nnc(-c3ccc(Cl)cc3)o2)cc1[N+](=O)[O-]	TWEAK-Fn14 inh 64, HSF1 inh -96, TROY signal inh 66 (no result: LGR2 antag)
Cc1ccc(-c2ccc(CCC(=O)O)n2NC(=O)c2ccco2)cc1	TWEAK-Fn14 inh 77 (no result: LGR2 antag, TROY signal inh)
C=CCC[C@H](Cc1ccc(F)cc1)C(=O)OC[C@@H](Cc1c[nH]c2ccccc12)NC(=O)[C@@H](CC=C)CC(=O)N(CCO)Cc1ccccc1	none (no result: HSF1 inh, HSF1 activator)
CC(C)(C)c1ccc(C(=O)Nc2nnc(Cc3c[nH]c4ccccc34)s2)cc1	none
C[C@H](CO)N1C[C@H](C)[C@@H](CN(C)Cc2ccccc2)OCCCC[C@H](C)Oc2ccc(NC(=O)Nc3ccc(F)cc3)cc2C1=O	none (no result: TWEAK-Fn14 inh, HSF1 inh, LMP1 NFkB inh, TROY signal inh, HSF1 activator)
CN1C(=O)c2cc(NC(=O)C3CCC3)ccc2OC[C@@H]2O[C@H](CC(=O)NCc3ccccc3F)CC[C@@H]21	none (no result: TWEAK-Fn14 inh, HSF1 inh, LMP1 NFkB inh, TROY signal inh, HSF1 activator)
COc1ccc(CNC(=O)CN2C(=O)C(C)N(c3ccc(C)cc3)C2=O)cc1 (configuration not stated)	HSF1 activator 54 (no result: LGR2 antag)
Oc1cccc2ccc(/C=C/c3ccccc3Br)nc12	TWEAK-Fn14 inh 56, TROY signal inh 55
O=C(C[C@H]1C=C[C@@H](NS(=O)(=O)c2cccc(F)c2)[C@@H](CO)O1)NCc1ccc2c(c1)OCO2	none (no result: TWEAK-Fn14 inh, HSF1 inh, LMP1 NFkB inh, TROY signal inh, HSF1 activator)
Clc1ccc(-c2cccs2)nn1	none (no result: LGR2 antag)
N/C(=N\OC(=O)c1ccccc1)c1ccncc1	none
CCOC(=O)CSc1cc(-c2ccccc2)nc2ncnn12	HSF1 activator 75
C[C@H]1CCCCO[C@H](CN(C)Cc2ccc3c(c2)OCO3)[C@@H](C)CN([C@@H](C)CO)C(=O)c2cc(NC(=O)NC3CCCCC3)ccc2O1	none (no result: TWEAK-Fn14 inh, HSF1 inh, LMP1 NFkB inh, TROY signal inh, HSF1 activator)
O=C(CN1CCN(S(=O)(=O)c2ccc(F)cc2)CC1)Nc1cccc(C(F)(F)F)c1	LMP1 NFkB inh 74.4
CCC(=O)N[C@@H]1C=C[C@H](CC(=O)NCc2ccccc2OC)O[C@H]1CO	none (no result: TWEAK-Fn14 inh, HSF1 inh, LMP1 NFkB inh, TROY signal inh, HSF1 activator)
O=C(/C=C/c1ccccc1F)c1cccc([N+](=O)[O-])c1	LMP1 NFkB inh 45
COc1ccc(-c2cn3cc(C)ccc3n2)cc1F	TWEAK-Fn14 inh 76, LGR2 antag 90, TROY signal inh 61, HSF1 activator 59
O=C(Nc1nnc(Cc2c[nH]c3ccccc23)s1)c1ccc(Cl)cc1Cl	TWEAK-Fn14 inh 65 (no result: LGR2 antag)
COc1ccc(S(=O)(=O)Nc2ccc3c(c2)C(=O)N([C@H](C)CO)C[C@H](C)[C@H](CN(C)S(=O)(=O)c2c(C)noc2C)OCCCC[C@H](C)O3)cc1	none (no result: TWEAK-Fn14 inh, HSF1 inh, LMP1 NFkB inh, TROY signal inh, HSF1 activator)
CC[C@@H](C(=O)[C@@H](C)[C@@H](O)[C@H](C)CCc1ccc(C)c(O)c1C(=O)O)[C@H]1O[C@](CC)([C@H]2CC[C@](O)(CC)[C@H](C)O2)C[C@@H]1C	TWEAK-Fn14 inh 85.8, LGR2 antag 70.5, TROY signal inh 76.4
Cc1cc(C(=O)Nc2cccc(C(=O)O)c2)oc1C	HSF1 inh -53, LMP1 NFkB inh 66 (no result: LGR2 antag)
CCc1ccc(C(=O)Nc2nc(C)cs2)s1	TWEAK-Fn14 inh 62.8
CCN(CC(=O)NCc1ccc(F)cc1)CC(=O)Nc1ccc(Br)cc1F	none (no result: HSF1 inh, HSF1 activator)
CCOc1ccc(C(=O)SC2=NCCS2)cc1	TWEAK-Fn14 inh 63 (no result: LGR2 antag)
O=C(Cc1cccs1)N1CCN=C1SCc1ccc(Br)cc1	none
Cc1ccc(Nc2nc3ccccc3s2)c(C)c1	LGR2 antag inconclusive, HSF1 activator 66.1
